According to PubChem BioAssay AID1851 (National Center for Advancing Translational Sciences (NCATS), 2009):
Screen size: about 16,000 compounds; about 4,000 (25%) were called active. Inconclusive results (about 26%) are left out. Only a sample is shown. Values without a mark were called inactive. Calls follow the shape of the dose curve; as a rule, active = well fitted curve in the direction sought with a large enough effect; inconclusive = small, poorly fitted or top-dose-only effect, or effect the other way; inactive = no such curve, though single readings can be large or run the other way.

Biological target: Cytochrome P450 2C9 (Homo sapiens) (UniProt P11712)
Assay: Cytochrome panel assay with activity outcomes
Conditions: recombinant CYP, pro-luciferin dealkylation, luminescence, p450-cyp2c9; series mostly up to 57.1 µM; activity, negative = inhibition: at the top concentration
% is scaled to controls: 0 for no effect and ±100 for the full control effect.

Sequence of Cytochrome P450 2C9 (Homo sapiens) (P11712 whole entry, looked up): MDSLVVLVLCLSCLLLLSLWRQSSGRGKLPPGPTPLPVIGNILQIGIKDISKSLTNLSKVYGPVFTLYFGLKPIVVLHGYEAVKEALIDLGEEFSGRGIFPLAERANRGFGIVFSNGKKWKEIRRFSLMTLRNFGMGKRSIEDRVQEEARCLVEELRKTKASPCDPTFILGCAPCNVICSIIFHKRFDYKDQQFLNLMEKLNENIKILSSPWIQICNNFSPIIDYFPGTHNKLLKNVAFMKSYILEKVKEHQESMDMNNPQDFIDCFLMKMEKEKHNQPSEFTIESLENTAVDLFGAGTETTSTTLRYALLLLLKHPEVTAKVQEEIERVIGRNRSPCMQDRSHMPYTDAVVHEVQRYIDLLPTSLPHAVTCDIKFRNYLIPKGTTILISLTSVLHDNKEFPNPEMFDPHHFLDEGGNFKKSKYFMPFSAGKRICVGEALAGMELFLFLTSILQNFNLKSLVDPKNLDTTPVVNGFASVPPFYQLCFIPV

Compound	AC50	activity, negative = inhibition
C/C(=N\OC(=O)c1ccc(F)cc1)c1nccs1		-20.9%
COC(=O)c1c(-c2cc(OC)c(OC)c(OC)c2)c2ccnc(OCc3ncccn3)c2c(=O)n1Cc1ccnc(C)c1	12.6 µM (active)	
OC(COCC1COc2ccccc2O1)CN1CCc2ccccc2C1 (centres undefined)		-24.8%
Cc1nc2cnc(N(C)C)nc2n(C)c1=O		-11.2%
CCCOc1ccc(-c2nc(N)n[nH]2)cc1		-24.8%
CCCC(=O)Nc1nc(-c2ccc3c(c2)CCN3S(C)(=O)=O)cs1		-27.5%
COc1cc2nc(N3CCN(C(=O)c4ccco4)CC3)nc(N)c2cc1OC		15.7% [at 25.6 µM]
O=C(O)[C@H](Cc1c[nH]c2ccccc12)N1C(=O)c2ccccc2C1=O		6.23% [at 11.4 µM]
CNc1csc(C)c(C)c1=O		6.4%
CCCCn1cnc2c(c(CC#N)nn2-c2ccccc2)c1=N		-11.5% [at 11.4 µM]
O=C(Cc1csc(Nc2nc(=S)[nH]c3ccccc23)n1)NCc1cccc(Cl)c1	0.0631 µM (active)	
CCC(Sc1nc2cc3c(cc2c(=O)n1Cc1ccco1)OCO3)C(=O)Nc1cccc(OC)c1 (centres undefined)	2 µM (active)	
CO/N=C/c1ccc(N2CCN(C(=O)c3ccc(Cl)cc3Cl)CC2)c([N+](=O)[O-])c1	7.94 µM (active)	
CO[C@@H]1COC(=O)[C@H]2CCCN2C(=O)[C@@H](C)COC(=O)CCC[C@H]1C		1.93% [at 11.4 µM]
CN(Cc1ccco1)c1nc(-c2ccoc2)nc2ccccc12		-3.83% [at 2.29 µM]
Cc1ccccc1N1CCN(C(=O)c2ccccc2NC(=O)/C=C\C(=O)O)CC1	14.1 µM (active)	
CCOC(=O)c1ccc(N/C=C/C(=O)c2ccc(OC)cc2)cc1		13.1%

Compound	AC50	activity, negative = inhibition
O=C1c2ccccc2NC(c2ccc(F)cc2)N1Cc1ccco1 (centres undefined)	3.16 µM (active)	
COC(=O)CCC(=O)Nc1cccc2ccccc12		9.84%
O=C(NC1CCCCC1)C(c1cccs1)N(C(=O)C(F)(F)F)c1ccccc1 (centres undefined)	1.58 µM (active)	
CCN(C(=O)COc1cc(=O)n(C)c2ccccc12)c1cccc(Cl)c1	7.94 µM (active)	
Cc1cccc(CNc2cc(-c3ccccc3Cl)ncn2)c1		4.64% [at 2.29 µM]
Cc1cc(NCCO)c2ccccc2n1		-11.5%
COc1ccc(C(=O)NC(CO)c2nnc(SCc3ccc(Cl)c(Cl)c3)n2C)cc1 (centres undefined)	14.1 µM (active)	
COc1cc(/C=C\C(=O)N2CCC=CC2=O)cc(OC)c1OC		17.9% [at 25.6 µM]
CCOc1ccc(Cl)cc1CNCCNCC(C)O (centres undefined)		6.63%
O=S(=O)(c1ccccc1)N1CCC2(CCCN(c3ncccn3)C2)CC1	1 µM (active)	
Cc1cc(C(F)F)n2ncc(C(=O)NCc3ccccc3C(F)(F)F)c2n1		-63.8%
Fc1ccc(-c2cn3cc(C(F)(F)F)cc(Cl)c3n2)cc1	4.47 µM (active)	
CCCc1cc2c(n1Cc1cc(F)cc(F)c1)C(C)C1CN(C(=O)c3ccccc3)C(C)(C(=O)OC)C21 (centres undefined)	6.31 µM (active)	
C[C@H](N=C(NC#N)Nc1ccncc1)C(C)(C)C		-23.6%
CCCCCCCNS(=O)(=O)c1cccc2c(Cl)cccc12		-21.1%
CN(C)CCCN1c2ccc(O)cc2Sc2ccc(Cl)cc21		-1.91% [at 11.4 µM]
Cc1ccc(C)c(CN2C(=O)C3CCCN3c3ccc(C#N)cc32)c1 (centres undefined)	7.08 µM (active)	
